# From ChEMBL document CHEMBL3988442, “University of Dundee, Small-Polar-MMV Screening Library” (2021)
# Screen size: about 48,000 compounds; about 13,000 (27%) showed an effect of 50% or more. Some of the results follow.
# Tested on: Wolbachia pipientis
# Assay: Anti-Wolbachia Cell-Based Screen
# Format: functional
# Design: scale not given: in the data most compounds retested in dose-response had high values
# Settings: 5 µM
row,SMILES,Percent Effect [%]
1,Cc1ccc(C(=O)N[C@H]2CN(CCO)C[C@@H]2C2CC2)cc1Cl,4.454
2,CCCS(=O)(=O)N1C[C@@H]2COC[C@@H](Cc3nc(C)no3)[C@@H]2C1,1.373
3,COc1ccc(CN2CC[C@H]3O[C@@H](C(=O)NCC4CC4)CC[C@H]32)cc1.O=C(O)C(F)(F)F,93.13
4,CN1CCN(C(CNC(=O)CCn2cccn2)c2cccs2)CC1 (configuration not stated),11.34
5,COCCCNC(=O)NCc1nc(C)c(C)o1,1.858
6,CCN1CCC(CNC(=O)c2cc(Cl)c[nH]2)CC1,93.05
7,NC(=O)Cc1ccc(OCc2noc(C(=O)N3CCCC3)n2)cc1,130.8
8,CN1CCOC(CNCc2csc(C3CCCCC3)n2)C1 (configuration not stated),102.8
9,CSc1cc2c(cc1NC(=O)NCC1CCOC1)OCCO2 (configuration not stated),0.9768
10,CCS(=O)(=O)N1C[C@@H](c2nnc(C)o2)C[C@H]2OCC[C@H]21,1.952
11,CCCc1nnsc1C(=O)NCC1CCN(c2ncccn2)CC1,3.898
12,COc1ccc(-c2noc(CNC(C)Cn3cccn3)n2)c(OC)c1 (configuration not stated),-1.941
13,O=C(CCn1cncn1)N1CCC2(CC1)[C@H](O)C[C@@H]2OCCO,-12.21
14,Cc1cccc(COC2COC3(CCN(S(C)(=O)=O)CC3)C2)n1.O=C(O)C(F)(F)F (configuration not stated),2.01
15,COCCN1C[C@H]2CC[C@@H]1CN(Cc1cc(=O)c3cc(C)ccc3[nH]1)C2,-2.085
16,CNC(=O)c1cccc(C2CNCCN2C)c1 (configuration not stated),-21.17
17,CCOCC(O)CN1CCN(C(=O)CC(C)(C)C)CC1 (configuration not stated),2.808
18,COCC(=O)N1CC[C@]2(O)CCN(Cc3cccnc3OC)C[C@@H]2C1,17.33
19,Cc1ccc(C)c(C(NC(=O)C(C)(C)C)c2cccnc2)c1 (configuration not stated),4.189
20,c1cnnc(N2CCCC2CNc2nc3ccccc3o2)c1 (configuration not stated),0.7954
21,Cc1ccc(NC(=O)N(CCO)CCO)c(OCc2ccccc2)c1,-35.37
22,O=C(C1CCCc2[nH]ncc21)N1CCCCCC1 (configuration not stated),7.18
23,COc1ccc(C)cc1-n1cnnc1C1CC(=O)N(C)C1 (configuration not stated),6.21

row,SMILES,Percent Effect [%]
1,Cc1cc(C(=O)Nc2ccc3c(c2)N(C)CCN(C)C3)on1,108.1
2,CO[C@@H]1CCN(C(=O)Cc2ccc(F)cc2)[C@@H]1Cc1cccnc1.O=C(O)C(F)(F)F,111.8
3,Cn1ncc2c(N[C@H]3CCCC[C@@H]3O)nc(C(C)(C)C)nc21,2.356
4,CCc1ccc(CN2CC[C@H]3C[C@H](c4nnc(C)[nH]4)O[C@@H]3C2)o1.O=C(O)C(F)(F)F,-6.047
5,O=C(O)CC(O)(CC(=O)O)C(=O)O.c1ccc([C@@H]2CN(Cc3ccncc3)C[C@H]2c2cc[nH]n2)cc1,114
6,COCC(=O)Nc1ccc(Sc2nncn2C)c(Cl)c1,2.363
7,COc1ccc(CCNC(C)c2ccc3[nH]c(=O)[nH]c3c2)cc1OC (configuration not stated),106.6
8,CCOc1cc(C(=O)N(C)C)ccc1NC(=O)C(C)c1ccsc1 (configuration not stated),-4.912
9,CN(C)C(=O)CN1C[C@H]2CCN(C(=O)c3ccncc3)CC[C@H]2S1(=O)=O,6.618
10,Cc1ccccc1OC(C(=O)N1CCC2(CC1)CN(C)C(=O)O2)C(C)C (configuration not stated),-8.932
11,COCc1nc(CNc2cccc(-c3nc(C)c(C)o3)c2)cs1,-0.1423
12,COc1ccc(C(CO)NC(=O)Nc2cccc(C#N)c2)cc1 (configuration not stated),-8.791
13,CC(C)N(C(=O)c1ccnc(OCC(F)(F)F)c1)c1cccnc1,-10.5
14,CN(C)CCCNC(=O)c1cc(Br)c2c(c1)OCCO2,-6.944
15,Br.Cc1ccccc1OC1CCN(CC(=O)Nc2cnn(C)c2C)CC1,127.8
16,CC(C)c1ccc(C(C)NC(=O)N2CCC(n3cncn3)CC2)cc1 (configuration not stated),-4.399
17,O=C(C1CNCCN1C(=O)CCc1cccnc1)N1CCOCC1 (configuration not stated),99.11
18,COCc1ccccc1CNc1cc(N2CCCC2CO)ncn1 (configuration not stated),1.416
19,CC(=O)N1CCCc2ccc(S(=O)(=O)N3CCCCC3C)cc21 (configuration not stated),-24.19
20,CN(Cc1cccnc1)[C@@H]1CN(c2ccccn2)[C@@H]2CCCO[C@H]12,82.23
21,Cc1csc(CN2C[C@@H]3COC[C@]3(C(=O)NCc3ccco3)C2)n1,-36.74
22,CCC(C)NC(=O)CS(=O)(=O)Cc1cc(C)ccc1C (configuration not stated),-1.911
23,CN(C)CCNC(=O)c1ccc(OC2CCN(CC3CC3)CC2)c(Cl)c1,3.166

row,SMILES,Percent Effect [%]
1,CN(CCN1CCCCCC1)Cc1cnc(N)nc1,-0.8813
2,c1ccc(C2CN(C3CC3)CC3(CCN(Cc4cscn4)CC3)C2)cc1 (configuration not stated),-14.1
3,Cc1ccc(CNC2CCN(CCc3ccncc3)CC2)s1,-7.206
4,CCn1cnnc1C1CCN(C(=O)COc2ccccc2)CC1,2.9
5,O=C(c1ncoc1C1CC1)N1CCN(CCOc2ccccc2)CC1,94.73
6,CCn1cnnc1C1CCN(C(=O)c2ccc3ccccc3n2)CC1,136.7
7,CC(C)c1noc(CS(=O)(=O)CC(=O)NCc2ccccc2)n1,-6.671
8,CCOCc1nc(CSc2ccncc2)n(C2CCN(C)CC2)n1,13.12
9,Cc1cccc(C(C(=O)NC(C)(C)CN2CCOCC2)N(C)C)c1 (configuration not stated),112.8
10,Cn1nnc2cc(C(=O)NS(=O)(=O)Cc3ccc(F)cc3)ccc21,-12.26
11,Cn1nccc1C(=O)N1CCN(C(=O)C2CC2)[C@@H]2CS(=O)(=O)C[C@@H]21,14.29
12,CCN1CC(Oc2ccc(Cl)cc2)=NC(SCC(=O)c2ccccc2)=N1,3.791
13,Cc1occc1C(=O)N1C[C@@H](C(=O)N2CCCCO2)C[C@H]2OCC[C@H]21,-3.518
14,Cc1cc(-c2ccc(=O)n(CCNC(=O)C3CCCCC3)n2)c(C)o1,127.3
15,Cc1cc(C2CCC2)nc(N2CCC3(CC2)OCCCC3O)n1 (configuration not stated),-2.811
16,Cc1nc(N2CCCCC2)ncc1-c1cc(O)[nH]n1,24.53
17,NS(=O)(=O)CCNC(=O)c1ccc(-c2ccc(F)cc2)cc1F,-11.53
18,O=C(Cn1nc2ccccc2n1)N1CCCC(O)(CN2CCCC2)C1 (configuration not stated),-26.39
19,CCS(=O)(=O)N1C[C@H]2CCC[C@@]2(COc2ccccn2)C1.O=C(O)C(F)(F)F,18.76
20,Cc1c(Cl)c(CN2CCCC2Cn2cncn2)nc2ccccc12 (configuration not stated),0.2475
21,CC1=Nc2c(c(=O)[nH]n2C(C)C)C(c2ccccc2)S1 (configuration not stated),3.045
22,CCN(Cc1noc(CC(C)C)n1)Cc1ccccc1C,1.611
23,CCCC(O)CN1CCC(=O)N(CCOC)Cc2cc3c(cc21)OCO3 (configuration not stated),110.9

row,SMILES,Percent Effect [%]
1,CC(C)(C)c1ncc2c(n1)CN(C(=O)c1ccncc1)C2,6.547
2,Cn1ccnc1C(=O)NCc1cc(=O)n2c(n1)CN(CC1CC1)CCC2,-4.321
3,O=C(O)C(F)(F)F.c1cnc(N2CCO[C@H]3[C@H](OCC4CCOCC4)CC[C@@H]32)nc1,109.2
4,CCCC(=O)N(C)C(c1cccc(F)c1)c1ccccn1 (configuration not stated),104.7
5,CC(=O)NCC(=O)N1Cc2cc(C#N)ccc2C1c1cnco1 (configuration not stated),-4.617
6,Cc1nn2cc(CCNC(=O)c3cc(C(C)C)no3)nc2s1,-4.133
7,CCC1(CC)C(=O)NC(=O)N=C1Nc1ccc(C)cc1,121.1
8,O=C1CCC(=O)N1CCN1CCOC(c2ccsc2)C1 (configuration not stated),-5.454
9,CN(C)c1ncc(-c2ccc(F)cc2)c(C2CNCCO2)n1.Cl (configuration not stated),112.1
10,CN(CCNS(C)(=O)=O)CC(c1cccs1)N1CCOCC1 (configuration not stated),-6.912
11,CCn1cc(CN2CCCn3nc(CNC(=O)N(C)C)cc3C2)cn1,15.22
12,CC(C)C1CN(C(=O)c2cc(=O)[nH]c(=O)[nH]2)CCCN1CC1CC1 (configuration not stated),26.13
13,NC(=O)Nc1cc(Br)cnc1OCC(F)(F)F,3.483
14,Cc1ccc2nc(C)cc(C(=O)NC(C)c3nnn[nH]3)c2c1 (configuration not stated),-5.758
15,CN(C)C(=O)CO[C@@H]1CC[C@H]2[C@H]1OCCN2c1ncc(F)cn1.O=C(O)C(F)(F)F,112.4
16,COc1cc2c(cc1CNCc1cccnc1-n1cccn1)OC(C)C2.Cl (configuration not stated),12.76
17,Cn1cc(-c2nc(CN3CCOC(Cn4cccn4)C3)cs2)cn1 (configuration not stated),14.65
18,CC(C)NC(=O)N1CCC2(CC(=O)N(c3ccsc3)C2)C1 (configuration not stated),94
19,CCc1cnc(N2CCCC(CCC(N)=O)C2)nc1 (configuration not stated),109.3
20,O=C(NC1(c2nnn(Cc3ccncc3)n2)CCCC1)c1ccccc1,-7.35
21,CSCCCNc1ncnc2cccc(F)c12,-37.93
22,Cc1ccc(C(=O)N2CCO[C@H]3[C@H](OCc4ccccn4)CC[C@@H]32)o1.O=C(O)C(F)(F)F,-0.009897
23,Cn1ccnc1CNC(=O)N1CCCC(Cc2nccn2C)C1 (configuration not stated),-2.047

row,SMILES,Percent Effect [%]
1,COc1ccccc1CN1CCCC2(Cc3ccccc3CNC2=O)C1 (configuration not stated),121.9
2,O=C(NCC1CCCCC1)N1C[C@H]2C[C@H](C(=O)N3CCCC3)[C@@H](C1)O2,-1.453
3,Cc1cc(C)n(CC2(CNC(=O)C(c3ccc(F)cc3)N(C)C)CC2)n1 (configuration not stated),1.569
4,O=C(Cc1csc(N2CCNC2=O)n1)NC1(c2ccccc2)CCC1,3.065
5,Cc1nc([C@H]2C[C@@H]3CCN(Cc4cnn(C)c4)C[C@H]3O2)sc1C,3.707
6,CN(Cc1nnc(-c2ccco2)o1)C1CCCN(c2cccnn2)C1 (configuration not stated),5.287
7,CCNc1ccc(-c2ccnc3c2ccn3C)nn1,-1.559
8,O=C(O)C(F)(F)F.c1cnc(N2C[C@@H]3COC[C@]3(COCC3CCCC3)C2)nc1,99.14
9,CC(NC(=O)NC1CCN(Cc2ccccn2)CC1)c1nncn1C (configuration not stated),0.2394
10,O=C(N[C@@H]1CNCCC[C@H]1O)c1ccc(OCc2ccccc2)cc1,-1.908
11,O=C(CC1CC1)N1CCC2(CC1)CN(c1cccnc1)C(=O)CO2.O=C(O)C(F)(F)F,86.93
12,CSCCC(=O)N1CCCC(n2ccnc2)C1 (configuration not stated),98.51
13,Cc1nc(C2CCCN(C(=O)CCCOc3cccc(F)c3)C2)no1 (configuration not stated),-2.46
14,CC(NC(=O)NCCc1ccc(Cl)s1)c1ccccn1 (configuration not stated),158
15,Cc1c[nH]c(CN2CCOC(c3ccc(Cl)c(Cl)c3)C2)c(C)c1=O (configuration not stated),94.99
16,CC(=O)N(C/C=C/c1ccccc1)CCO,-9.29
17,CO[C@H]1C[C@@H](O)C12CCN(Cc1nc(C(F)(F)F)no1)CC2,107.1
18,Cc1nnc(NCc2ccc(F)cc2)o1,4.213
19,Cc1nc2sccn2c1CNc1ccc(C(=O)O)cc1,3.655
20,COc1ccc(OCc2nc3cc4c(cc3c(=O)o2)OCCCO4)cc1,-25.33
